Assay outcomes: PubChem BioAssay, Broad Institute
T cruzi growth-1 – T. cruzi proliferation inhibition. T. cruzi beta-gal in NIH3T3, GalScreen luminescence, 90 h. hit rate 5.9% among 77,000. AID 624255. inhibition, % at 8.34 µM;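 active = mean inhibition above about 93%, with at least 55% of replicates each passing it, limit read from the data, passing the limit was not always enough; inconclusive = only one of those two conditions holds; inactive = neither condition holds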
C diff growth – inhibitors of Clostridium difficile growth; growth activity, negative = inhibition, % at 16 µg/mL (by protocol); Clostridium difficile clinical isolate growth, OD600, 24 h; active compounds read low; hit rate 0.25% among 86,000;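 active = mean growth activity at or below -80% and every replicate also at or below -80%; inconclusive = mean at or below -80% but some replicate above -80%; inactive = mean growth activity above -80%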
Pf Dd2 growth – inhibitors of Plasmodium falciparum Dd2 growth; activity change, % at 10 µM; AID 1159554; P. falciparum Dd2 growth, SYBR Green, 72 h; active compounds read low; hit rate 2.3% among 94,000; in the data active = activity change below about -80%; inconclusive = no clear call, values can overlap the other calls
T cruzi growth-2 – blocks T. cruzi growth in NIH3T3 host cells; hit rate 72% among 5,600; shares compounds with T cruzi growth-1; T. cruzi beta-gal in NIH3T3, GalScreen luminescence, 90 h; AID 651739; inhibition, % at 8.35 µM;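 active = mean replicate inhibition above about 95% and at least 55% of replicates individually reaching it, limit read from the data; inconclusive = only one of the two criteria is met; inactive = neither criterion is met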
T cruzi growth-3 – inhibitors of T. cruzi proliferation | hit rate 21% among 5,600 | shares compounds with T cruzi growth-1 | T. cruzi beta-gal in NIH3T3, GalScreen luminescence, 90 h | inhibition, % at 2.09 µM;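 active = mean inhibition above about 95%, with at least 55% of replicates also reaching it, limit read from the data; inconclusive = meets just one of the two conditions; inactive = meets neither condition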
NIH3T3 tox – NIH/3T3 (mouse) viability loss; shares compounds with T cruzi growth-1; hit rate 14% among 5,600; NIH/3T3 viability, CellTiter-Glo ATP luminescence, 90 h; cytotoxicity (signal decrease), % at 8.35 µM;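 active = mean signal decrease across replicates above about 35% based on untreated-well scatter, with enough replicates individually passing, limit read from the data; inconclusive = no rule stated though some were filed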
3T3 cytotox 2 – NIH/3T3 (mouse) viability loss | shares compounds with T cruzi growth-1 | NIH/3T3 viability, CellTiter-Glo ATP luminescence, 90 h | inhibition, % at 24.9 µM | hit rate 56% among 5,600;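 active = mean loss of cell viability signal at or above a set limit, and enough replicates individually reaching it; inconclusive = meets only the mean limit or only the replicate share; inactive = meets neither condition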
Large screens that a line does not name were inactive (follow-up assays come after a bar, where shown). Only some compounds are listed: those with a hit (about 6.7% of all), similar ones and a draw of the others.

COCC(=O)Nc1ccc2c(c1)[C@@H]1C[C@@H](CC(=O)NCc3ccccc3OC)O[C@@H](CO)[C@@H]1O2	none
CC(C)C#Cc1ccc2c(c1)O[C@H](CN(C)S(C)(=O)=O)[C@H](C)CN([C@H](C)CO)S2(=O)=O	none
COc1ccc(-c2ccc([C@H]3[C@@H](CO)N4CCCCN(C(=O)c5ccc(F)cc5)C[C@H]34)cc2)cc1	none
C[C@@H]1CCCCO[C@@H](CN(C)S(=O)(=O)c2cccs2)[C@@H](C)CN([C@@H](C)CO)C(=O)c2cc(NS(=O)(=O)c3ccc(Cl)cc3)ccc2O1	none (no result: C diff growth)
Cc1ccc(-c2ccc3c(c2)O[C@@H](CN(C)C)[C@@H](C)CN([C@@H](C)CO)S3(=O)=O)cc1	none
COc1ccccc1C#Cc1ccc([C@@H]2[C@@H](CO)N3CCCCN(C(=O)C4CCC4)C[C@@H]23)cc1	none
CCCNC(=O)[C@H]1[C@H](CO)[C@H]2Cn3c(ccc(C4=CCCCC4)c3=O)[C@H]2N1Cc1ccccc1F	T cruzi growth-1 102.5 | T cruzi growth-2 106.4 | T cruzi growth-3 inactive | NIH3T3 tox inactive | 3T3 cytotox 2 inconclusive
CC(C)NC(=O)N(C)C[C@H]1OCCCC[C@H](C)Oc2ccc(NC(=O)Nc3ccccc3)cc2C(=O)N([C@H](C)CO)C[C@@H]1C	none
C[C@H]1CCCCO[C@H](CN(C)CC2CC2)[C@@H](C)CN([C@@H](C)CO)C(=O)c2cc(NC(=O)C3CCCCC3)ccc2O1	T cruzi growth-1 102.1 | T cruzi growth-2 inactive | T cruzi growth-3 inactive | NIH3T3 tox inactive | 3T3 cytotox 2 inactive
C[C@@H]1CCCCO[C@H](CN(C)Cc2ccc3c(c2)OCO3)[C@H](C)CN([C@H](C)CO)C(=O)c2cc(NC(=O)Nc3ccc(C(F)(F)F)cc3)ccc2O1	T cruzi growth-1 inconclusive, Pf Dd2 growth inconclusive | T cruzi growth-2 96 | T cruzi growth-3 116 | NIH3T3 tox inconclusive | 3T3 cytotox 2 95
C[C@@H]1CN([C@H](C)CO)C(=O)c2cccc(NC(=O)CCCCCC(=O)Nc3ccccc3N)c2O[C@@H]1CN(C)CC1CC1	none (no result: T cruzi growth-1)
CCS(=O)(=O)N1CCCCN2[C@H](CO)[C@@H](c3ccc(C#Cc4ccccn4)cc3)[C@@H]2C1	none
Cn1cnc(S(=O)(=O)N2CCCCN3[C@H](C2)[C@H](c2ccc(C#CC4CCCC4)cc2)[C@@H]3CO)c1	none
C[C@@H]1CN([C@@H](C)CO)C(=O)c2cc(NS(=O)(=O)c3ccc(Cl)cc3)ccc2O[C@@H](C)CCCCO[C@@H]1CN(C)S(=O)(=O)c1cccs1	none
COc1cccc(NC(=O)N(C)C[C@H]2Oc3cc(C#Cc4ccccc4)ccc3S(=O)(=O)N([C@H](C)CO)C[C@H]2C)c1	T cruzi growth-1 85 | T cruzi growth-2 100 | T cruzi growth-3 114 | NIH3T3 tox inactive | 3T3 cytotox 2 inactive
COc1cccc(CN2C[C@@H]3N[C@H](C2)C3c2ccc(-c3ccc(C#N)cc3)cc2)c1 (stereo partly specified)	Pf Dd2 growth inconclusive (no result: T cruzi growth-1)
C[C@@H]1CN([C@@H](C)CO)C(=O)c2cc(NC(=O)NC3CCCCC3)ccc2O[C@@H](C)CCCCO[C@H]1CN(C)C(=O)Cc1ccccc1	none
N#Cc1ccc(-c2ccc3c(c2)[C@@H]2[C@@H](CCN2C(=O)C2CC2)[C@@H](CO)N3)cc1	T cruzi growth-1 104 | T cruzi growth-2 107 | T cruzi growth-3 inactive | NIH3T3 tox inactive | 3T3 cytotox 2 35
C[C@@H]1CN([C@@H](C)CO)C(=O)c2cccc(N(C)C)c2O[C@H]1CN(C)Cc1ccc(Cl)c(Cl)c1	none
Cc1noc(C)c1S(=O)(=O)N(C)C[C@H]1OCCCC[C@H](C)Oc2ccc(NS(=O)(=O)c3cccs3)cc2C(=O)N([C@@H](C)CO)C[C@@H]1C	none (no result: T cruzi growth-1)
C[C@@H]1CN([C@@H](C)CO)C(=O)c2cc(NC(=O)Nc3ccc(C(F)(F)F)cc3)ccc2O[C@@H](C)CCCCO[C@@H]1CN(C)Cc1ccc(C(F)(F)F)cc1	T cruzi growth-1 95 | T cruzi growth-2 102 | T cruzi growth-3 105 | NIH3T3 tox inactive | 3T3 cytotox 2 inactive
C[C@@H]1CCCCO[C@H](CN(C)S(=O)(=O)c2ccc(Cl)cc2)[C@H](C)CN([C@H](C)CO)C(=O)c2cc(NC(=O)C3CCCCC3)ccc2O1	T cruzi growth-1 110, Pf Dd2 growth -84 | T cruzi growth-2 101 | T cruzi growth-3 108 | NIH3T3 tox inactive | 3T3 cytotox 2 inactive
COc1ccc(S(=O)(=O)N(C)C[C@@H]2Oc3c(NC(=O)Nc4cccc5ccccc45)cccc3C(=O)N([C@@H](C)CO)C[C@@H]2C)cc1	T cruzi growth-1 109 | T cruzi growth-2 inactive | T cruzi growth-3 inactive | NIH3T3 tox inactive | 3T3 cytotox 2 49
C[C@@H]1CN([C@@H](C)CO)S(=O)(=O)c2ccc(-c3ccccc3)cc2O[C@H]1CN(C)C(=O)Nc1ccccc1F	none (no result: C diff growth)
CC(C)COC(=O)N(C)C[C@H]1OCc2cnnn2CCCC(=O)N([C@@H](C)CO)C[C@H]1C	none
